This note sets out measurements from PubChem BioAssay (NCI).

The structures appear in SMILES notation. The panel holds about 83,000 compounds, 20% with a hit somewhere; the sample as a whole holds those more often.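 Single-dose data. Exposure time 48 hours. Values below 10 considered active.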 Values without a mark were called inactive. Activity calls are given as the source filed them.

Holding throughout (assay): NCI-60 one-dose screen, 48 h (100 = growth as untreated, 0 = no growth, -100 = all killed)
Details in all cases: 10 µM unless noted

Experiment [1] relates to NCI-H23 lung.
In experiment [2] the test system is NCI-H226 lung.
Experiment [3] concerns NCI-H322M lung.
Experiment [4] relates to HOP-62 NSCLC.
Experiment [5] relates to NCI-H460 lung.
In experiment [6] the test system is NCI-H522 lung.
For experiment [7], the system named is A549/ATCC NSCLC.
In experiment [8] the test system is 786-0 renal.
For experiment [9], the system named is COLO 205 colon.
In experiment [10] the test system is DU-145 prostate.
In experiment [11] the test system is K-562 leukemia.
In experiment [12] the test system is MALME-3M melanoma.
Experiment [13] concerns MDA-MB-231 breast.
Experiment [14] deals with RXF 393 renal.
Experiment [15] deals with SF-268 CNS.
The test system of experiment [16] is SF-539 CNS.
Experiment [17] concerns UACC-257 melanoma.
Experiment [18] deals with M14 melanoma.
In experiment [19] the test system is HCT-15 colon.
Experiment [20] concerns SF-295 CNS.

As to `O=C(N1CCC(CN=c2cc3n(-c4ccc(Cl)cc4)c4ccccc4nc-3cc2Nc2ccc(Cl)cc2)CC1)N1CC1`, the growth in experiment [1] was -58.2% (active); in [2], 37.2%; in experiment [3] it was -54.3% (active); in experiment [4], -85.2% (active); in experiment [5], -71.5% (active); in experiment [6], -76.7% (active). The growth was -89.4% (active) in experiment [7]; -93.2% (active) in experiment [8]; -59% (active) in experiment [9]; -95.3% (active) in experiment [10]; -66.5% (active) in experiment [11]; -72.5% (active) in experiment [12]. For the same compound, the growth in experiment [13] is -56.9% (active); in experiment [14], -93.3% (active); in experiment [15], -63.6% (active); in experiment [16], -88% (active); in experiment [17], -94.4% (active); in [18], -73.8% (active). Also, in [19], the growth is -36.8% (active).

Take `Cc1cc(CC(=O)O)n(C)c1C(=O)c1ccc(Cl)cc1`: the growth in [1] is 96.3%; in [2], 95.2%; in experiment [3] it was 120%; in experiment [4], 117%; in experiment [5], 115%; in experiment [6] it was 101%. For the same compound, the growth in experiment [7] is 108%; in [8], 103%; in experiment [9], 114%; in [10], 125%; in [11], 103%; in experiment [12], 102%. Moreover, the growth in [13] was 109%; in experiment [14], 117%; in experiment [15], 114%; in [20], 93.1%; in [17], 104%; in experiment [18] it was 106%. The growth in [19] is 103%.

With `COc1cc2c(cc1OCCCOc1ccc(-c3cc4ccccc4c4ccccc34)cc1)N=C[C@@H]1CCCN1C2=O`, the growth in experiment [1] is -39.3% (active); in experiment [2], -78.7% (active); in experiment [3], -69.4% (active); in [4], -45% (active); in [5], -45.2% (active); in experiment [6] it was -43.9% (active). Besides, the growth was -17.4% (active) in experiment [7]; -79.9% (active) in [8]; -0.637% (active) in experiment [9]; -35.6% (active) in experiment [10]; 10.5% in [11]; -57.9% (active) in [12]. Besides, the growth in experiment [13] was -71.2% (active); in experiment [14] it was -49.6% (active); in experiment [15], -61.2% (active); in experiment [20], -64.6% (active); in [16], -57.6% (active); in [18], -34.2% (active). In experiment [19], the growth is -64% (active).

In the case of `CN1C(=O)/C(=C/c2nc(-c3cccc(F)c3)n3ccccc23)c2ccccc21`, the growth in experiment [1] is 83.7%; in [2], 84.4%; in [3], 80.8%; in experiment [4] it was 80.7%; in [5], 56.1%; in experiment [6] it was 40%. The growth in experiment [7] was 44.9%; in experiment [8], 70.7%; in [9] it was 93%; in [10], 82.6%; in experiment [11] it was 79.7%; in experiment [12], 57.6%. For the same compound, the growth is 61.3% in experiment [13]; 66.2% in [14]; 92% in experiment [15]; 87.4% in experiment [20]; 71.4% in experiment [16]; 79.1% in experiment [17]. Besides, the growth in experiment [18] is 73.1%; in experiment [19], 93%.

For the compound `COc1ccc(Nc2ccnc(NCCCNc3ccnc4cc(Cl)ccc34)n2)cc1`, the growth in experiment [1] was 58.1%; in experiment [2], 69.6%; in experiment [3], 3.32% (active); in experiment [4], 46.9%; in experiment [5], -56.5% (active); in experiment [6] it was -55% (active). The growth in experiment [7] is -14.5% (active); in experiment [8], -97.7% (active); in experiment [9], -65% (active); in [10] it was 22.4%; in experiment [11] it was -19.2% (active); in [12] it was -81.5% (active). Further, the growth in [13] is -73.4% (active); in experiment [14] it was -90% (active); in [15] it was -28.6% (active); in [20], -82.2% (active); in experiment [16], -100% (active); in experiment [18], -91.9% (active). For the same compound, the growth in experiment [19] was -54.6% (active).

For `Fc1ccc(-c2nc(Nc3ccc(-c4nc5ccccc5[nH]4)cc3)nc(N3CCOCC3)n2)cc1`, the growth in experiment [1] was -83.4% (active); in [2], -64.5% (active); in experiment [3] it was -92.8% (active); in experiment [4] it was -73.9% (active); in [5], -80.3% (active); in experiment [6], -73.9% (active). The growth in [7] is -75.2% (active); in experiment [8], -94.5% (active); in experiment [9] it was -68.4% (active); in [10] it was -94% (active); in experiment [11], -100% (active); in experiment [12], -73.4% (active). For the same compound, the growth in experiment [13] was -76.7% (active); in experiment [14], -91.1% (active); in [15], -82.7% (active); in experiment [20], -94.4% (active); in [16], -92.7% (active); in [18] it was -82.6% (active). Moreover, in [19], the growth is -92.6% (active).

Regarding `S=c1[nH]nc2sc3ccccc3n12`, the growth is 88% in experiment [1]; 106% in [2]; 125% in [3]; 97.9% in experiment [4]; 111% in [5]; 98.4% in experiment [6]. In addition, the growth was 108% in experiment [7]; 111% in [8]; 104% in experiment [9]; 121% in experiment [10]; 107% in [11]; 122% in [12]. For the same compound, the growth in experiment [13] is 96.7%; in [14], 116%; in [15], 110%; in experiment [16] it was 106%; in [17] it was 111%; in [18], 104%. The growth in experiment [19] is 100%.

On to `O=C1C2C3C=CC(O3)C2C(=O)N1Nc1ccccc1` (stereo not drawn), for which the growth in experiment [1] is 106%; in experiment [2], 109%; in experiment [3], 124%; in experiment [4], 117%; in experiment [5], 112%; in [6], 117%. For the same compound, the growth was 103% in [7]; 107% in [8]; 124% in experiment [9]; 112% in experiment [10]; 103% in experiment [11]; 120% in [12]. For the same compound, the growth in [13] was 99.8%; in [14], 119%; in experiment [15], 102%; in [20] it was 107%; in [17], 104%; in experiment [18] it was 104%. In addition, the growth in experiment [19] was 104%.
